Source: PubChem BioAssay (NCI)
“And” between values parts separate entries of the source, which are not always exact repeats. Equal entries are not always repeated. This is part of a sample that, as a whole, favours compounds with a hit. Of some 83,000 tested, about 20% had one in any assay.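 Percent growth is the endpoint: 0 to 100 indicates growth inhibition (40 means 60% inhibition), 0 means no net growth, and negative values indicate cell death.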 Unmarked numbers belong to inactive results. The source made the active and inactive calls.

Test system: COLO 205 colon
Assay: NCI-60 one-dose screen, 48 h (100 = growth as untreated, 0 = no growth, -100 = all killed)
Details: 0.01 µM
Protocol: Cells are grown in 96 well plates and exposed to the test compound for 48 hours. Compounds are tested at a single concentration, which is 10^-5 M for most compounds. The reported endpoint is percent growth (GI% or GIPRCNT), where numbers from 0 - 100% represent growth inhibition, and numbers from -100% - 0 represent cell death. For example, a value of 40 represents 60% growth inhibition. A value of 0 means no net growth occurred over the course of the experiment. A value of -40 indicates 40% of cells at the beginning of the experiment died by the end of the experiment. A value of -100 means all cells are dead at the end of the experiment.
NCI-60 Human Tumor Cell Lines Screen was performed using the standard one-dose NCI protocol, which is described in more detail at https://dtp.cancer.gov/discovery_development/nci-60/default.htm.
Compounds with GIPRCNT values below 10 were considered active. Activity score was based on GIPRCNT using the following formula: […]
Score is 0 for GIPRCNT values of 100 or above, 50 for GIPRCNT values of 0, and 100 for GIPRCNT values of -100.

In the case of `CC(=O)O[C@H]1C(=O)[C@@]2(C)[C@H]([C@H](OC(=O)c3ccccc3)[C@]3(O)C[C@H](OC(=O)[C@H](O)[C@@H](NC(=O)c4ccccc4)c4ccccc4)C(C)=C1C3(C)C)[C@]1(OC(C)=O)CO[C@@H]1C[C@@H]2O`, the growth is reported as 13.4%.

Same assay, conditions: 2.5 µM

`CC(=O)O[C@H]1C(=O)[C@@]2(C)[C@H]([C@H](OC(=O)c3ccccc3)[C@]3(O)C[C@H](OC(=O)[C@H](O)[C@@H](NC(=O)c4ccccc4)c4ccccc4)C(C)=C1C3(C)C)[C@]1(OC(C)=O)CO[C@@H]1C[C@@H]2O` was tested, and the growth was -54.6% (active).

Same assay, conditions: 5 µM

With `CC(=O)O[C@H]1C(=O)[C@@]2(C)[C@H]([C@H](OC(=O)c3ccccc3)[C@]3(O)C[C@H](OC(=O)[C@H](O)[C@@H](NC(=O)c4ccccc4)c4ccccc4)C(C)=C1C3(C)C)[C@]1(OC(C)=O)CO[C@@H]1C[C@@H]2O` the growth was -47.9% (active).

Same assay, conditions: 10 µM

With `CC(=O)O[C@H]1C(=O)[C@@]2(C)[C@H]([C@H](OC(=O)c3ccccc3)[C@]3(O)C[C@H](OC(=O)[C@H](O)[C@@H](NC(=O)c4ccccc4)c4ccccc4)C(C)=C1C3(C)C)[C@]1(OC(C)=O)CO[C@@H]1C[C@@H]2O` the growth was 9.93% (active) and -37.3% (active).
`Cc1cc(O)c2c(c1O)C(=O)C13C(=C2O)C(=O)C2C(O)C1C1C(O)C3C(=O)C3=C(O)c4c(O)cc(C)c(O)c4C(=O)C321` (stereo not given) was tested, and the growth was -30.4% (active).
With `COc1ccc2oc(-c3ccc(Cl)cc3)c(N3CCN(C)CC3)c2c1` the growth was -72.5% (active).
`O=C1c2cccc3cc([N+](=O)[O-])cc(c23)C(=O)N1CCN1CCCC1` was tested, and the growth was -13.8% (active).
With `O=C1c2ccccc2CCC1(Br)Br` the growth was -68.2% (active).
For `S=P(N1CC1)(N1CC1)N1CC1`, the growth was 106% and 121%.
With `Cn1c2nc3ccccc3c-2nc2ccccc21` the growth was 86.7% and 83.9%.

First: O=c1[nH]cc(/C=N\Nc2ccccc2)c(=O)[nH]1
Second: O=Nc1ccc(Nc2ccccc2)cc1
The growth of the first is lower: 67.9% for the first, 105% for the second.

Going from `Cc1c(-c2ccccc2)[nH]c2ccccc12` to `COc1cc(N)ccc1Nc1c2ccccc2nc2ccccc12`, the growth falls from 115% to 12.4%.

Compared with `COc1ccc(N)c2c1C(=O)c1ccccc1C2=O`, `Cc1cc(C)c(N2C(=O)CC(Sc3ccccc3N)C2=O)c(C)c1` (stereo not given) is lower in growth: 111% for the first, 84.8% for the second.

First: CN(CC(=O)O)c1ccc(/C=C/c2ccnc3ccccc23)cc1
Second: CN(C)c1ccc(/C=C/c2ccnc3ccccc23)cc1N
The growth of the first is higher: 91.2% for the first, 62.9% for the second.

First: Cn1ncc2cc3c(Nc4ccc(Cl)cc4)cccc3nc21
Second: COc1ccc2c(c1)[nH]c1c(/C=C/c3ccccc3)nccc12
The growth of the first is higher: 96.1% for the first, 14.4% for the second.

First: O=C1C=CC(=O)N1c1ccc(N2C(=O)C=CC2=O)cc1
Second: COc1ccc(C(C#N)=C2C=CC(=NO)C=C2)cc1
The growth of the first is lower: 95.2% for the first, 127% for the second.

Compared with `O=C(NC(=S)Nc1ccccn1)c1ccccc1`, `O=C(O)c1ccccc1.[Ag]` is lower in growth: 101% for the first, 25.8% for the second.

First: COc1cccc(C(c2cc3c(cc2O)OCO3)N2CCOCC2)c1OC (stereo not given)
Second: CC[C@@]1(OC(=O)CN(C)C)C(=O)OCc2c1cc1n(c2=O)Cc2cc3c(N)cccc3nc2-1
The growth of the first is higher: 111% for the first, 17.5% for the second.

Compared with `O=[N+]([O-])c1cc(S(=O)(=O)Nc2ccccc2)ccc1Cl`, `O=C(CNS(=O)(=O)Cc1ccccc1)NNc1ccccc1` is lower in growth: 119% for the first, 75.2% for the second.

Going from `Cc1cc(N=C2C=CC(=[N+](C)C)C=C2)c(N)cc1N` to `N#CC(=C1C=CC(=NO)C=C1)c1ccccc1`, the growth falls from 95.8% to 30.4%.

Compared with `CCC(=O)Oc1ccc(/C=N/NC(N)=S)nc1`, `NCc1c(O)ccc2ccccc12` is higher in growth: 79.5% for the first, 105% for the second.

Compared with `CC1CCC2(C(=O)O)CCC3(C)C(=CCC4C5(C)CC(O)C(O)C(C)(CO)C5C(O)CC43C)C2C1C` (stereo not given), `CCOC(=O)[C@]1(Br)CC[C@@]1(Br)C(=O)OCC` is higher in growth: 112% for the first, 116% for the second.

Going from `C=C1N(C)c2ccc(Cl)cc2C1(C)C` to `O=S(=O)(c1cc(Cl)ccc1O)c1cc(Cl)ccc1O`, the growth rises from 23.7% to 105%.

First: O=C1C(Cl)=C(Cl)C(Cl)(Cl)C(Cl)C1(Cl)Cl (stereo not given)
Second: N#C/C(=C/N1C(=O)/C(=C/c2ccc([N+](=O)[O-])cc2)SC1=S)c1nc2ccccc2s1
The growth of the first is higher: 105% for the first, 90.3% for the second.

In the case of `S=C1SCN(CCc2ccccc2)CN1CCc1ccccc1`, the growth is reported as 99.2%.

Same assay, conditions: 100 µM

With `S=P(N1CC1)(N1CC1)N1CC1` the growth was 78.6%.
